MCF10A rereplic – A quantitative high throughput screen for small molecules that induce DNA re-replication in MCF 10a normal breast cells. actives 2.9% (n = 350,000). AID 624296, 2012. MCF 10A DNA re-replication, Hoechst nuclear intensity, 48 h. Potency, µM (series often up to 46.1 µM), for the others: at the highest dose activity, positive = re-replication, hits mostly activators; also: % of control where 0% means no effect; nearly all actives have a fitted effect of over 50% in size
KB-V1 cytotox – qHTS assay for MDR1-selective chemotherapeutics: Primary screen using the drug-selected MDR subline cells KB-V1; KB-V1 MDR cells viability, CellTiter-Glo, 72 h; Potency, µM (series often up to 46.1 µM), most hits filed as cytotoxic; actives 3.4% (n = 400,000); also: % is scaled to controls: 0 for no effect and ±100 for the full control effect; nearly all actives have a fitted effect of over 60% in size
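KB-V1 cells (P-gp-expressing MDR subline of KB-3-1) in phenol-red-free DMEM with 10% FBS were exposed to library compounds over a concentration series for 72 h at 37 degrees C. Viability read by CellTiter-Glo luminescence; concentration-effect curves fitted after normalization.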
KB-3-1 cytotox – qHTS assay for MDR1-selective chemotherapeutics: Primary screen using the parental adenocarcinoma cell KB-3-1; Potency, µM (titrated, usually from 46.1 µM), most hits filed as cytotoxic; actives 1.4% (n = 400,000); KB-3-1 viability, CellTiter-Glo ATP luminescence, 72 h; AID 1347075, 2019; also: % is scaled to controls: 0 for no effect and ±100 for the full control effect; nearly all actives have a fitted effect of over 60% in size
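Cytotoxicity measured as CellTiter-Glo luminescence after 72 h at 37 C. Compound titrations were pinned onto drug-naive KB-3-1 parental adenocarcinoma cells grown in DMEM with 10% FBS, and normalized data fitted to concentration-response curves.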
ELG1 repair inh – qHTS screen for small molecules that inhibit ELG1-dependent DNA repair in human embryonic kidney (HEK293T) cells expressing luciferase-tagged ELG1; actives 2.3% (n = 330,000); Potency, µM (highest dose often 46.1 µM), for the others: at the highest dose activity change, negative = inhibition, actives largely listed as inhibitors; HEK293T ELG1-luciferase reporter, luminescence, 16 h; DNA damage induced by 5-fluorouridine; also: % is scaled to controls: 0 for no effect and ±100 for the full control effect; nearly all actives have a fitted effect of over 55% in size
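Quantitative HTS, concentration-response format. 2,000 cells/well co-treated with 5-fluorouridine and compound, 16 hr in 5% CO2 at 37 °C; ONE-Glo luminescence read after 30 min.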
SW480 rerep – A quantitative high throughput screen for small molecules that induce DNA re-replication in SW480 colon adenocarcinoma cells; SW480 DNA re-replication, Hoechst DNA content imaging, 48 h; Potency, µM (highest dose often 46.1 µM), for the others: at the top dose re-replication activation, most hits filed as activators; actives 1.8% (n = 340,000); also: % of control where 0% means no effect; nearly all actives have a fitted effect of over 55% in size
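Quantitative HTS format with DMSO vehicle controls; 48 hr drug incubation at 37 C, then 40 min Hoechst staining and scanning imager measurement at 405 nm excitation.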
* hit, by the source's call; i = inactive; u = inconclusive; x = not tested or not shown; [ ] = dose if it differs, or a comment. Rows were chosen to be rich in hits. Some 8.1% of all compounds tested hit in one or more screens of this group. Calls follow the shape of the dose curve; as a rule, active = well fitted curve in the direction sought with a large enough effect; inconclusive = small, poorly fitted or top-dose-only effect, or another doubt; inactive = no such curve, though single readings can be large; an effect the other way counts as inactive or inconclusive. Potency is read from the fitted curve at half-maximal effect.

SMILES	MCF10A rereplic	KB-V1 cytotox	KB-3-1 cytotox	ELG1 repair inh	SW480 rerep
O=C(/C=C/c1ccc([N+](=O)[O-])s1)N1CCCCC1	u	u	15µM*	u	5.8µM*
O=C(NCN1CCN(c2ccccc2)CC1)c1cnccn1	15%	u	i	-4%	-20%
COc1cccc(C2C(C(=O)c3ccc(C)o3)=C(O)C(=O)N2CCN2CCOCC2)c1 (centres undefined)	0%	i	i	21µM*	0%
CC1(C(=O)O)CCC2(C)CCC3(C)C(=CC(=O)C4C5(C)CCC(O)C(C)(C)C5CCC43C)C2C1 (centres undefined)	27µM*	x	x	x	3%
COc1cccc(Cn2c(NCC(C)C)nc3c2c(=O)n(C)c(=O)n3C)c1	u	3.3µM*	i	-18%	-6%
CCOc1ccccc1NC(=O)c1ccc(S(=O)(=O)N2CCCCC2)cc1	-12%	i	i	-14%	-1%
CCC(=O)Nc1nc(CC(=O)Nc2ccccc2)cs1	6%	26µM*	i	-4%	-2%
c1ccc(CN2C3=NCCN3c3ccccc32)cc1	-2%	i	i	-21%	u
CC1(C(=O)Nc2ccc(Cl)c(C(F)(F)F)c2)Cc2c(-c3ccccc3)ccnc2O1 (centres undefined)	x	i	i	x	x
Cc1cc2oc(=O)cc(CN3CCN(c4ccccc4)CC3)c2cc1Cl	x	i	i	x	x
O=S(=O)(c1ccccc1)N(Cc1nc(-c2ccccc2)no1)C1CCCCC1	27%	10µM*	26µM*	-19%	4%
C=CC(C)(C)c1[nH]cnc1/C=C1\NC(=O)C(C(C)C)NC1=O (centres undefined)	u	i	5.8µM*	-20%	u
CCn1cc(C(=O)NCC2CCCO2)c(=O)c2cc(S(=O)(=O)N(C)C3CCCCC3)ccc21 (centres undefined)	10%	i	i	16µM*	-5%
O=C(Cn1nnc(-c2ccccc2-n2cnnn2)n1)N1CCCCC1	-3%	i	i	2%	-3%
COC(=O)C1=CN(c2ccc(F)cc2)C(N)=C(C#N)C1c1cccc(F)c1 (centres undefined)	x	8.2µM*	u	x	x
COc1ccc(N(Cc2cc3cccc(C)c3[nH]c2=O)S(C)(=O)=O)cc1	0%	i	i	u	u
O=C(NNC(=O)c1cc2ccccc2oc1=O)c1ccccc1[N+](=O)[O-]	5%	i	i	9%	-1%
COc1cccc(CN(C)C(=O)c2cccc(NC(=O)CC3SC(N4CCCCC4)=NC3=O)c2)c1OC (centres undefined)	-3%	i	i	u	-29%
CCc1ccc(-c2nc(CSCC(=O)N3CCN(c4ncccn4)CC3)c(C)o2)cc1	-1%	i	i	15µM*	-9%
Cc1cc(C(=O)CN2C(=O)c3ccccc3S2(=O)=O)c(C)n1CC1CCCO1 (centres undefined)	0%	i	i	5.2µM*	-2%
COc1ccc(-c2csc3ncnc(N4CCN(S(=O)(=O)c5ccc(Cl)s5)CC4)c23)cc1	4%	u	u	8.2µM*	-571%
Cc1ccc(OCc2ccc(C(=O)Nc3c(C)nn(Cc4c(F)c(F)c(F)c(F)c4F)c3C)o2)c([N+](=O)[O-])c1	18%	i	u	u	1%
Cc1cc(=O)oc2c3c(cc(OCC(=O)N[C@@H](Cc4ccccc4)C(=O)O)c12)OC(C)(C)CC3	18%	i	i	21%	-74%
NC(=O)c1ccccc1NC(=O)c1ccccc1Cl	9%	i	i	15%	3%
N#CCc1ccc(NC(=O)/C=C/c2ccc([N+](=O)[O-])o2)cc1	16µM*	u	5.2µM*	u	u
SMILES	MCF10A rereplic	KB-V1 cytotox	KB-3-1 cytotox	ELG1 repair inh	SW480 rerep
O=c1[nH]c(=O)n(C(c2ccccc2)c2ccccc2)cc1Br	-3%	i	i	4%	-2%
C#CCCc1cscc1/C=[N+](\[O-])c1ccc(C(=O)OCC)cc1	-1%	i	i	u	2%
CCOC(=O)c1sc(NC(=O)CSc2nnnn2-c2ccc(C)cc2C)nc1C	u	i	i	-9%	-6%[9.22 µM]
Cc1cccc(NC(=O)c2ccc(OCC3CCCO3)cc2)c1C (centres undefined)	8%	21µM*	i	u	2%
CC(=O)NC(c1cccc(F)c1)c1nc(-c2cc(F)cc(Cl)c2)cs1 (centres undefined)	x	i	i	x	x
Cc1nn(Cc2ccc(F)cc2)c(C)c1NC(=O)c1nn(C)cc1Cl	-1%	9.2µM*	i	-20%	1%
O=C(c1ccccc1NS(=O)(=O)c1ccc(Cl)cc1)N1CCc2ccccc21	u	i	i	-8%	2%
C=CCN1C(=O)CSc2ccc(C(=O)NCc3ccco3)cc21	10%	i	i	-6%	-3%
CCOC(=O)CNC(=O)c1ccc2c(c1)OCCO2	0%	i	i	u	-2%
Cc1cccn2c(=O)c3cc(C(=O)NC4CCCC4)c(=N)n(C4CCCCC4)c3nc12	25%	i	i	u	3.3µM*
O=C(Nc1nnc(-c2ccccc2)o1)c1ccc(Cl)cc1	u	u	u	x	22%
CN(C)N1C(N)=C(C#N)C(c2ccccc2)C2=C1CC(C)(C)CC2=O (centres undefined)	-21%	i	i	-29%	2%
Cc1sc2ncnc(N3CCN(S(=O)(=O)c4ccc(C(C)(C)C)cc4)CC3)c2c1C	u	i	21µM*	u	-27%
CC1=C(C(=O)Nc2ccc(C)cn2)C(c2cnn(C)c2)C2=C(CCCC2=O)N1 (centres undefined)	0%	u	i	u	0.52µM*
COc1cccc(C(=O)NCC2CCCN(C3CCCCC3)C2)c1OC (centres undefined)	-1%	i	i	7%	-4%
O=C(NC(=O)c1ccccc1F)Nc1nc(-c2cccs2)cc(C(F)(F)F)n1	9%	i	i	u	-9%
CCOc1ccc2nc(NC(=O)C3CCCO3)sc2c1 (centres undefined)	-4%	i	i	-16%	-4%
Cc1cc(C(=O)CN2C(=O)C(=O)N(Cc3ccccc3)C2=O)c(C)n1-c1ccccc1F	u	i	i	6%	9%
CCOC(=O)C1=C[C@@H](C)N(S(=O)(=O)c2ccc(C)cc2)[C@H]1c1ccccc1	x	i	i	x	x
CSc1ncccc1C(=O)Nc1cc(Cl)ccc1N1CCOCC1	13%	21µM*	u	10%	5%
O=C(Nc1ccc(Cl)cc1)/C(=C/c1cccc(O)c1)c1nc2ccccc2s1	4.1µM*	u	2.9µM*	26µM*	21µM*
CCNC(=O)NC(=O)C(C)OC(=O)Cc1coc2cc3c(cc12)CCC3 (centres undefined)	1%	i	i	u	9%
O=C(Nc1ccccc1N1CCN(C(=O)c2ccccc2)CC1)c1cc(Br)ccc1Cl	-187%[0.0737 µM]	23µM*	u	u	u
